Results from PubChem BioAssay (EPA / NIEHS).
Calls of active or inactive are those of the source. Rule for the calls: active = hit-call score of the fitted dose curve at least 0.9, where 1 is the maximum; inactive = score below 0.9.

How the values were obtained:
Conditions in all cases: mRNA level, 48 h; actives raise or lower the signal
[1] = read-out: Cytochrome P450 (CYP24A1), CYP24A1 (gene 1591); test: LTEA_HepaRG_CYP24A1: Life Technologies and Expression Analysis (LTEA) Assay for Cytochrome P450 (CYP24A1) using HepaRG (AID 2283478)
In short: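 HepaRG cells plated 48 h, then exposed in duplicate in serum-free induction medium for 48 h to 8-point half-log series from 100 uM in 0.5% DMSO. CYP24A1 mRNA by Fluidigm qRT-PCR, normalized to ACTB, GAPDH, POLR2A; bidirectional fit versus DMSO.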

[2] = read-out: Cytochrome P450 (CYP1A2), CYP1A2 (gene 1544); test: LTEA_HepaRG_CYP1A2: Life Technologies and Expression Analysis (LTEA) Assay for Cytochrome P450 (CYP1A2) using HepaRG (AID 2283479)
In short: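 Differentiated human HepaRG cells in serum-free induction medium exposed 48 hours in duplicate to 8 half-log concentrations from 100 uM, 0.5% DMSO. CYP1A2 mRNA quantified by qRT-PCR, normalized to ACTB, GAPDH and POLR2A; bidirectional fitting versus DMSO.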

[3] = read-out: cysteine-aspartic acid protease (CASP8), CASP8 (gene 841); test: LTEA_HepaRG_CASP8: Life Technologies and Expression Analysis (LTEA) Assay for cysteine-aspartic acid protease (CASP8) using HepaRG (AID 2283480)
In short: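 qRT-PCR readout of CASP8 mRNA, normalized to three housekeeping genes, after 48 h chemical exposure of HepaRG cells; 8-point half-log series, top 100 uM, 0.5% DMSO vehicle. Bidirectional curve fitting against DMSO baseline.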

[4] = read-out: Cytochrome P450 (CYP2B6), CYP2B6 (gene 1555); test: LTEA_HepaRG_CYP2B6: Life Technologies and Expression Analysis (LTEA) Assay for Cytochrome P450 (CYP2B6) using HepaRG (AID 2283481)
In short: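 Differentiated human HepaRG cells in serum-free induction medium, dosed in duplicate for 48 h over 8 half-log concentrations topping at 100 uM (0.5% DMSO). CYP2B6 mRNA measured by TaqMan qRT-PCR, normalized to ACTB, GAPDH, POLR2A; bidirectional fit versus DMSO.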

[5] = read-out: Cytochrome P450 2C19 (Homo sapiens) (UniProt P33261); test: LTEA_HepaRG_CYP2C19: Life Technologies and Expression Analysis (LTEA) Assay for CYP2C19 using HepaRG (AID 2283482)
In short: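 Differentiated HepaRG cells in serum-free induction medium exposed 48 h in duplicate, 8 concentrations from 100 uM by half-log steps in 0.5% DMSO. CYP2C19 mRNA measured by TaqMan qRT-PCR, normalized to ACTB, GAPDH, POLR2A. Bidirectional fit versus DMSO.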

CYP2C8 (gene 1558) = test: LTEA_HepaRG_CYP2C8: Life Technologies and Expression Analysis (LTEA) Assay for CYP2C8 using HepaRG (AID 2283483)
In short: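 HepaRG (human liver line), 48 h chemical exposure, 8-pt half-log series from 100 uM, 0.5% DMSO vehicle. Readout: CYP2C8 transcript by qRT-PCR, housekeeping-normalized. Bidirectional fit vs DMSO baseline.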

CYP2E1 (gene 1571) = test: LTEA_HepaRG_CYP2E1: Life Technologies and Expression Analysis (LTEA) Assay for CYP2E1 using HepaRG (AID 2283485)
In short: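 CYP2E1 transcript was measured by TaqMan qRT-PCR in human HepaRG cultures after 48 h chemical exposure (top 100 uM, half-log steps, 0.5% DMSO vehicle). Housekeeping-gene normalization; gain or loss fitted relative to DMSO baseline.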

CYP4A11 (gene 1579) = test: LTEA_HepaRG_CYP4A11: Life Technologies and Expression Analysis (LTEA) Assay for CYP4A11 using HepaRG (AID 2283486)
In short: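 Differentiated HepaRG cells, 48 h after plating, exposed in duplicate for 48 h to 8 half-log concentrations up to 100 uM in 0.5% DMSO in serum-free induction medium. CYP4A11 mRNA measured by TaqMan qRT-PCR, normalized to ACTB, GAPDH and POLR2A.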

[6] = read-out: Cytochrome P450 3A4 (Homo sapiens) (UniProt P08684); test: LTEA_HepaRG_CYP3A4: Life Technologies and Expression Analysis (LTEA) Assay for CYP3A4 using HepaRG (AID 2283487)
In short: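 HepaRG, 48 h exposure, 8-pt CRC from 100 uM (half-log), 0.5% DMSO, duplicates; serum-free induction medium. Readout: CYP3A4 mRNA, qRT-PCR, ACTB/GAPDH/POLR2A normalization. Bidirectional fit vs DMSO.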

Measured: AC50

Chain of Cytochrome P450 2C19 (Homo sapiens) (P33261 whole entry, looked up): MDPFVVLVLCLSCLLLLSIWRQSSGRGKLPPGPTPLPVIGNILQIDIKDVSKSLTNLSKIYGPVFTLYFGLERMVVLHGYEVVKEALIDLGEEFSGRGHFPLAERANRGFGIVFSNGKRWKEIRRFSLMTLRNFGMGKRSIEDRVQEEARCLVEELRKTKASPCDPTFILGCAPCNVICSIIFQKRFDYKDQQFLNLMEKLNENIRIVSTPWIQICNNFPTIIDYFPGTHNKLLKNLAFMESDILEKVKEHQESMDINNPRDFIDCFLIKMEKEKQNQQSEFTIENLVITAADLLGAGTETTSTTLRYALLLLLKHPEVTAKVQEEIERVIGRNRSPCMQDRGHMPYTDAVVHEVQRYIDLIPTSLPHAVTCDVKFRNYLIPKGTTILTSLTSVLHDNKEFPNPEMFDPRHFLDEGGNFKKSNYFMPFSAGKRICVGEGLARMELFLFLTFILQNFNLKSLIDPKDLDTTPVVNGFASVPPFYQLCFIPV
Chain of Cytochrome P450 3A4 (Homo sapiens) (P08684 whole entry, looked up): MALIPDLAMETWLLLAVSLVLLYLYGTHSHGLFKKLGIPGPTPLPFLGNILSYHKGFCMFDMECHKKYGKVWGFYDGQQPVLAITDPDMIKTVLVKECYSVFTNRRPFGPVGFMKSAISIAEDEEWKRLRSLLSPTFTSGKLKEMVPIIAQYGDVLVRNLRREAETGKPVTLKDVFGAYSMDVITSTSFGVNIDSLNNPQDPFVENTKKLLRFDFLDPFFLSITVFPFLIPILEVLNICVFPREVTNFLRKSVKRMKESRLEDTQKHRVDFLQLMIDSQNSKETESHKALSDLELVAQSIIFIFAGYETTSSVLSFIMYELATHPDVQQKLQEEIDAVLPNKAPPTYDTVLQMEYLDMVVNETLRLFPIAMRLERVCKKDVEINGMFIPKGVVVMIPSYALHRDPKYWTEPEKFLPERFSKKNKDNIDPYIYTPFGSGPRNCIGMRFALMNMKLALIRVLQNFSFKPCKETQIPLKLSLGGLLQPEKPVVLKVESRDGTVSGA

CCCCCCCCC(=O)O
not listed: [6]
inactive: all other assays above

C#C[C@]1(O)CC[C@H]2[C@@H]3CCC4=CC(=O)CC[C@@H]4[C@H]3CC[C@@]21C
active: [4] 9.72 µM | [5] 9.92 µM | CYP2C8 (gene 1558) 6.29 µM | CYP2E1 (gene 1571) 0.124 µM | CYP4A11 (gene 1579) 0.0465 µM
inactive: [1] | [2] | [3]

N#C[C@@H]1CC(F)(F)CN1C(=O)CNC1CC2CCC(C1)N2c1ncccn1 (stereo partly specified)
active: [2] 64.4 µM | [4] 27.8 µM | [5] 69 µM | [6] 50 µM
inactive: all other assays above

CCC(C)(C)C1CCC(O)CC1 (stereo unspecified)
active: [4] 16 µM
not listed: [6]
inactive: all other assays above

CCc1ccc(CCOc2ccc(CC3SC(=O)NC3=O)cc2)nc1 (stereo unspecified)
active: [2] 31.6 µM | [4] 92.5 µM | CYP2C8 (gene 1558) 88.4 µM | CYP2E1 (gene 1571) 48.5 µM | CYP4A11 (gene 1579) 85.9 µM
inactive: [1] | [3]

c1ccc2c(c1)ccc1ccccc12
active: [4] 5.8 µM | [5] 15.4 µM | CYP2C8 (gene 1558) 12.7 µM | CYP2E1 (gene 1571) 10.1 µM
inactive: [1] | [2] | [3] | CYP4A11 (gene 1579)

C[C@@H]1C[C@H]2[C@@H]3CCC4=CC(=O)C=C[C@]4(C)[C@@]3(F)[C@@H](O)C[C@]2(C)[C@@]1(O)C(=O)COP(=O)(O)O
active: CYP2E1 (gene 1571) 25 µM | [6] 9.66 µM
inactive: all other assays above

CCc1nn(C2CCCCC2)c2cc(C3(C#N)CCC(C(=O)O)CC3)ccc12 (stereo unspecified)
active: [2] 91 µM | [4] 82.8 µM | [5] 63.3 µM | CYP2C8 (gene 1558) 79.8 µM | CYP2E1 (gene 1571) 60.6 µM | CYP4A11 (gene 1579) 50.6 µM
inactive: [1] | [3]

CCCCC(CC)COC(=O)CCCCC(=O)OCC(CC)CCCC (stereo unspecified)
not listed: [6]
inactive: all other assays above

CCCCCCCCCCCCc1ccccc1S(=O)(=O)O
inactive: [1] | [3]
active: [2] 84.6 µM | [4] 84.5 µM | [5] 87.3 µM | CYP2C8 (gene 1558) 82.3 µM | CYP2E1 (gene 1571) 78.3 µM | CYP4A11 (gene 1579) 80.7 µM

CC(O)CO (stereo unspecified)
inactive: all assays above

COCC(C)OCC(C)O (stereo unspecified)
not listed: [6]
inactive: all other assays above

O=C(O)Cc1cc(I)c(Oc2cc(I)c(O)c(I)c2)c(I)c1
inactive: [1]
active: [2] 0.0864 µM | [3] 56.7 µM | [4] 55.3 µM | [5] 62.7 µM | CYP2C8 (gene 1558) 61.5 µM | CYP2E1 (gene 1571) 6.65 µM | CYP4A11 (gene 1579) 53.2 µM

CCCCCCCC(=O)O
not listed: [6]
inactive: all other assays above

Cc1oc(-c2ccccc2)nc1CCOc1ccc(C[C@H](Nc2ccccc2C(=O)c2ccccc2)C(=O)O)cc1
inactive: [1]
active: [2] 27.2 µM | [3] 32.1 µM | [4] 18.5 µM | [5] 23.3 µM | CYP2C8 (gene 1558) 25.2 µM | CYP2E1 (gene 1571) 17.1 µM | CYP4A11 (gene 1579) 28.1 µM

CN1CCN(c2ccccc2/C=C2\SCCN(c3ccc(Cl)c(Cl)c3)C2=O)CC1
active: [2] 4.69 µM | [3] 93.4 µM | [4] 50 µM | CYP2E1 (gene 1571) 12.8 µM | CYP4A11 (gene 1579) 17.4 µM
inactive: [1] | [5] | CYP2C8 (gene 1558) | [6]
